A selection: hits, their analogues and other compounds. The true share with any hit is near 3.5%.
M1 ag – activates human CHRM1 receptor; P11229; CHO-K1 hM1, Fluo-8 calcium fluorescence, agonist mode; 0% DMSO, 100% acetylcholine EC100; activation, % at 3 µM; actives 0.33% (n = 360,000); AID 588814;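 active means activation above the run's mean compound activation plus 3 SD, cut at about 16% in these data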;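 further: peak over basal fluorescence ratio within a 140 s kinetic read after compound addition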
SKN-1 inh – blocks SKN-1 activity in C. elegans; C. elegans VP596 Pgst-4::GFP/RFP ratio, acrylamide-induced, 24 h; inhibition, % at 21.8 µM; actives 0.49% (n = 360,000); AID 624304;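 active means interference check ratio from 0.5 to 1.5 plus GFP to RFP signal ratio inhibition reaching or exceeding a fixed threshold, cut at about 30% in these data, passing the limit was not always enough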
Myeloid diff MLP – promotes myeloid progenitor differentiation; AID 624256; ER-HoxA9 myeloid progenitors, lysozyme-GFP differentiation, flow cytometry; actives 1% (n = 360,000); calls only at 10 µM;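 active means normalized GFP-positive differentiation at or above the plate's own cutoff, the solvent-only control mean plus 3 SD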;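 further: cells exposed to compound for four days before flow analysis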
ATG4B inh – blocks human ATG4B protease cleavage of LC3 substrate; ATG4B cleavage of LC3-PLA2, NBD-HPC fluorescence, 1 h; inhibition, % at 8.33 µM; actives 0.51% (n = 340,000); in the data active means inhibition above about 40%
Target sequence (Q9Y4P1 whole entry, looked up): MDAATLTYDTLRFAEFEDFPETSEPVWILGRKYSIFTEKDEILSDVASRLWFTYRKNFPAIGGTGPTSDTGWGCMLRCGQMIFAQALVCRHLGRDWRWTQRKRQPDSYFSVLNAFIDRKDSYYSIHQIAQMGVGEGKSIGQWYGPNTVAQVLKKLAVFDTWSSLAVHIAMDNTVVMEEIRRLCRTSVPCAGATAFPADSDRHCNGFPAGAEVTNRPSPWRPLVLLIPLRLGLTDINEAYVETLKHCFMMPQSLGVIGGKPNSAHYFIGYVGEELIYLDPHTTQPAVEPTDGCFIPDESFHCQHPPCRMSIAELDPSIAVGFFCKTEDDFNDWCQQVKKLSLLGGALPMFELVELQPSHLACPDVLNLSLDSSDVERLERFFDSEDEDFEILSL
CHRM1 antagonist – human CHRM1 antagonism | P11229 | CHO-K1 hM1, Fluo-8 calcium fluorescence, ACh EC80 antagonist | inhibition, % at 3 µM | actives 1.3% (n = 360,000) | AID 588852;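 active means percent inhibition above its own plate's cutoff, namely the mean of that plate's compound wells plus 3 SD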;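 further: peak over basal fluorescence ratio during 140 s after agonist addition; 0% = ACh EC80 plus DMSO and 100% = DMSO alone without agonist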
CHRM1 PAM – human CHRM1 positive allosteric modulation; P11229; CHO-K1 hM1, Fluo-8 calcium fluorescence, ACh EC20; 0% = ACh EC20, 100% = maximal ACh; activation, % at 3 µM; actives 0.088% (n = 360,000); AID 588819; in the data active means activation above about 19%, passing the limit was not always enough
Active calls of the source: *; i = inactive; ? = inconclusive; . = not tested or not shown; + = active, no number.

SMILES | M1 ag | SKN-1 inh | Myeloid diff MLP | ATG4B inh | CHRM1 antagonist | CHRM1 PAM
CCOC(=O)c1cc2nc(OCC)nc(OCC)c2[nH]1 | -2.5 | 9.6 | i | -7.5 | -13.5 | 6.6
CCOC(=O)c1ccc(NC(=O)CSc2nnc(CNC(=O)c3ccco3)o2)cc1 | -2.5 | 14.4 | i | -5.7 | -6.3 | -1.3
Cc1ccccc1OCC(=O)NCC(c1ccco1)N1CCCCC1 (stereo not drawn) | -6.5 | -0.7 | i | -5.7 | 27.8* | -13.5
C=CCn1c(N)c(C(=O)Nc2ccc(C)c(C)c2)c2nc3ccccc3nc21 | -0.3 | 39.8* | i | -23.2 | -5.3 | 8.6
COC(=O)c1c(C)[nH]c(C(=O)OC(C)C(=O)NC2CCCCC2C)c1C (stereo not drawn) | 8.0 | -11.4 | i | . | -13.4 | 26.2*
CCN(CC)CCNC(C(=O)Nc1cccc(C(C)=O)c1)c1ccccc1 (stereo not drawn) | -10.3 | 1.0 | i | -3.9 | 83.8* | -29.3
O=[N+]([O-])c1ccc(-c2ccc(/C=N/Nc3nc(N4CCCCC4)nc(N4CCCCC4)n3)o2)cc1 | -4.5 | 17.9 | + | 1.6 | -1.0 | 2.6
O=C(CSc1c2c(nc3ccc(Cl)cc13)CCCC2)NCCCN1CCOCC1 | -9.4 | 4.4 | i | -0.9 | 98.4* | -26.5
Cc1cccc(C(=O)Oc2ccc(/C=N/NC(=O)c3ccc(O)cc3)cc2)c1 | 0.0 | 15.1 | i | 5.2 | 41.5* | -12.3
Cc1ccc(NC(=O)C2(C)CCN2Cc2csc3ccccc23)cc1 (stereo not drawn) | -9.2 | 5.1 | i | . | 45.3* | -29.0
Cc1cc(O)ccc1C1(c2ccc(O)cc2C)OC(=O)c2ccccc21 | 15.3 | -12.6 | i | -13.3 | -26.8 | 5.7
CC(=O)C1=CCC(c2cccc3ccccc23)N(S(=O)(=O)c2ccc(C)cc2)C1 (stereo not drawn) | -4.5 | 2.2 | i | . | -2.6 | -11.8
COc1cccc(OC)c1OC(=O)c1ccccc1 | -3.4 | 6.3 | i | 0.1 | -10.3 | 7.2
COC(=O)c1ccc(C2C(C(C)=O)=C(C)Nc3ncnn32)cc1 (stereo not drawn) | -11.2 | -3.9 | i | 1.5 | 102.0* | -32.5
O=C(Nc1ccc(S(=O)(=O)N2CCOCC2)cc1)c1ccc(CN2CCc3ccccc3C2)cc1 | . | . | . | -15.3 | . | .
COc1ccc(-c2cc(-c3ccccc3O)[nH]n2)cc1OC | -3.5 | 13.6 | i | -34.4 | 31.3* | -8.3
Cc1noc(C)c1NC(=O)N(C)C[C@@H]1Oc2ncc(Br)cc2C(=O)N([C@H](C)CO)C[C@@H]1C | -2.6 | -2.1 | i | . | -10.8 | 2.9
CCCCN(C)C1=CC2=CC(=C(C#N)C#N)CCC2CC1 (stereo not drawn) | 670.1* | -48.0 | + | -75.4 | 101.3* | -27.8
CC(=O)c1cccc(S(=O)(=O)N2CCC(C(=O)OC3CCOC3=O)CC2)c1 (stereo not drawn) | -1.9 | 14.8 | i | -7.5 | 26.9* | -11.2
COc1ccc(/C=N/NC(=O)c2c(-c3ccccc3)noc2C)cc1[N+](=O)[O-] | -0.1 | 14.6 | i | -5.6 | 3.8 | -0.2
COc1ccccc1CC(=O)NNC(=O)CN(C)S(=O)(=O)c1ccc(Cl)cc1 | -1.9 | 11.1 | i | 4.2 | -4.7 | 2.1
O=c1c2cc(N3CCOCC3)ccc2[nH]c(=S)n1CCCN1CCCCCC1 | -6.4 | -5.4 | i | -5.3 | 22.9* | -24.1
COc1cc2c3nnc(-c4ccc(F)cc4)c-3cn(Cc3ccccc3F)c2cc1OC | -9.1 | -14.0 | + | 1.4 | -15.4 | 10.8
CCc1noc(C)c1C(=O)Nc1cc(S(=O)(=O)N(CC)CC)ccc1N1CCOCC1 | -3.3 | -0.3 | i | -9.4 | -5.0 | 2.8
O=C(CSc1c2c(nc3cc(Cl)ccc13)CCCC2)NCCCN1CCOCC1 | -13.4 | -0.8 | i | -4.9 | 11.1 | -24.4
SMILES | M1 ag | SKN-1 inh | Myeloid diff MLP | ATG4B inh | CHRM1 antagonist | CHRM1 PAM
CC1CCC(NC(=O)COc2ccc(C(=O)c3ccccc3)cc2)CC1 (stereo not drawn) | -2.5 | 1.5 | i | 6.3 | -16.6 | 10.1
O=C(COC(=O)C1CCC1)Nc1ccc(Cl)cn1 | 0.9 | -4.1 | i | -1.0 | -11.0 | 2.0
COc1ccc2nc(Nc3ccccc3OC)sc2c1 | -5.8 | 13.3 | i | -5.1 | -13.4 | 11.0
COc1cccc(-c2nc(CS(=O)(=O)CC(=O)NCCCN3CCN(C)CC3)c(C)o2)c1 | -4.6 | 3.2 | i | -3.8 | -5.4 | 2.5
O=S(=O)(Nc1cc(S(=O)(=O)N2CCOCC2)ccc1NCC1CCCO1)c1ccccc1 (stereo not drawn) | -2.4 | -6.9 | i | -16.4 | -8.8 | 3.5
O=C(NCCCN1CCCC1)c1ccc2c(c1)N(Cc1ccccc1F)C(=O)c1ccccc1S2=O (stereo not drawn) | -6.0 | 1.0 | i | -3.4 | 33.3* | -20.0
Cc1nc(C)c(C(=O)NNS(=O)(=O)c2ccc([N+](=O)[O-])cc2)s1 | -5.6 | -2.8 | i | -0.1 | -2.6 | 3.8
Cc1ccc2c(c1)C(=O)C(=O)N2Cc1ccc(C(F)(F)F)cc1 | 22.9* | -8.0 | ? | -3.9 | 7.7 | 3.6
O=C(O)c1ccccc1-c1nnc2c(Cl)cc(C(F)(F)F)cn12 | 0.3 | 17.2 | i | -0.2 | 95.0* | 5.2
Cc1ccc(C(=O)COC(=O)c2ccc(O)cc2)cc1 | 1.3 | -3.2 | i | 2.1 | 8.0 | 4.2
COc1ccccc1Cn1c(C)c(C(=O)NCc2ccc(C#N)cc2)sc1=O | 16.3* | 7.9 | i | . | 31.9* | -33.3
Cc1ccccc1-n1ccnc1SCC(=O)Nc1cccc(S(=O)(=O)NC2=NCCC2)c1 | -3.9 | -4.1 | i | -2.7 | -7.5 | 4.4
COc1cc(Cl)cc2c1Sc1ccccc1/C2=C/CCN(C)C | -4.0 | -4.2 | i | 10.6 | 68.4* | -23.7
CN(C)CCCN(C(=O)c1ccc2ccccc2c1)c1nc2cc3c(cc2s1)OCO3 | -1.3 | -18.1 | i | 0.7 | 2.1 | -0.9
Cc1cccc2c1N(CCOc1ccccc1Cl)C(=O)C2=O | 23.6* | -7.9 | . | 8.4 | -16.0 | -1.3
CCN(CC)c1ccc2cc(C(C)=O)c(=O)oc2c1 | 13.3 | -26.0 | i | -11.7 | -23.2 | 0.7
COC(=O)c1ccc(C2Nc3ccccc3NC3=C2C(=O)CC(C)(C)C3)cc1 (stereo not drawn) | 1.2 | 18.4 | i | -0.2 | -13.0 | 13.2
Cc1ccc(SC(=O)c2c([N+](=O)[O-])c(C)nn2C)cc1 | -8.6 | 10.9 | i | -4.6 | 62.4* | -27.1
CN1C(=O)c2ccc(NC(=O)c3ccc(Cl)cc3Cl)cc2C1=O | -0.4 | 6.8 | i | -2.8 | -10.4 | 7.7
